Screening results from PubChem BioAssay.
FLuc inh: Photinus pyralis luciferase inhibition; P08659; purified P. pyralis luciferase, luminescence, biochemical; Potency, µM (doses to about 115 µM), actives largely listed as inhibitors; actives 2.5% (n = 76,000); AID 1347043; note: nearly all actives have a fitted effect of over 65% in size
Target sequence (P08659 whole entry, looked up): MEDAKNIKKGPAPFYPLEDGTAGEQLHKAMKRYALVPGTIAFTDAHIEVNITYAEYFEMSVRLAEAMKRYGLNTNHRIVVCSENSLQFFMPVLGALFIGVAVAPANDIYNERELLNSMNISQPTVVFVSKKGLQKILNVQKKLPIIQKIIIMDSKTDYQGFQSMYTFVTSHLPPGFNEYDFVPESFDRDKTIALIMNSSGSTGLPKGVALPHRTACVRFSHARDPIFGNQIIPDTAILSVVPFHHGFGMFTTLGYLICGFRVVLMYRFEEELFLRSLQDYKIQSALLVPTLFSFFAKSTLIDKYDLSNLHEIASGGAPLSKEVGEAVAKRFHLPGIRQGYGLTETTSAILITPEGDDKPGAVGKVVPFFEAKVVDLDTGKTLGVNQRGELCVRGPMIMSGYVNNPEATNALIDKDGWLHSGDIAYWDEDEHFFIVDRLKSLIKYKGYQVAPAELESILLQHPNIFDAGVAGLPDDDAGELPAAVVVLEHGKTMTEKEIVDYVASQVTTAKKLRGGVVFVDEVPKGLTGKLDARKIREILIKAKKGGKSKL
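FLuc 10nM, D-luciferin 10uM, ATP 10uM, Mg acetate 10mM, Tris acetate pH 7.5, Tween/BSA; cpd qHTS; enzyme added last; CCD luminescence.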
SNCA expr inhib: inhibitors of alpha-synuclein (SNCA) gene expression; actives 0.17% (n = 140,000); HEK-293 SNCA-luciferase knock-in, luminescence, 24 h; Potency, µM (titrated, usually from 57.2 µM), for inactives: at the top dose activity change, negative = inhibition, actives largely listed as inhibitors; AID 1671194;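 note: plate controls were DMSO cells for no effect and cell-free wells for full effect; nearly all actives have a fitted effect of over 45% in size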
NIH3T3 tox: kills NIH 3T3 cells | NIH 3T3 viability, CellTiter-Glo ATP luminescence, 48-72 h | Potency, µM (highest dose often 96.7 µM), without a hit: at the highest dose activity change, negative = cytotoxicity, hits mostly inhibitors | actives 4.3% (n = 94,000); note: nearly all actives have a fitted effect of over 55% in size
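ATP-dependent luminescence (CellTiter-Glo) served as the viability signal for NIH 3T3 cells treated with compound for 48 or 72 hr at 37 °C.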
hNpr1 antagonist: human Npr1 receptor antagonism; actives 1.6% (n = 76,000); Potency, µM (top dose mostly 46.3 µM), for inactives: at the top dose activity change, negative = inhibition, actives largely listed as inhibitors; HEK293 hNpr1 GloSensor cGMP, ANP-stimulated luminescence; calls by dose curve; note: nearly all actives have a fitted effect of over 60% in size
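Compound pre-incubated 30 min at room temperature on GloSensor-loaded HEK293 cells stably carrying hNpr1 and the pGS-40F cGMP biosensor. Stimulation uses hNppA at 0.1 nM final; luminescence is taken at baseline and 20 min post-agonist.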
HEK293 viab: cell viability loss counter-screen. Potency, µM (top dose mostly 57.1 µM), without a hit: at the highest dose activity change, negative = cytotoxicity, actives largely listed as cytotoxic. HEK-293-SNCA-luc viability, GF-AFC fluorescence, 24 h. actives 0.12% (n = 150,000);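 note: 0% = DMSO-treated cells and -100% = medium-only wells without cells; nearly all actives have a fitted effect of over 30% in size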
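HEK-293-SNCA-luc cells (1500/well) plated 24 h, then exposed 24 h to a dilution series; GF-AFC added 30 min at 37C, fluorescence 405/540 nm; normalised to medium-only and DMSO wells, Hill fit.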
HEK cytotox: cytotoxic compounds in HEK 293 cells | AID 1345083 | HEK 293 viability, ATP luminescence (CellTiter-Glo), 48-72 h | Potency, µM (top dose mostly 115 µM), for the others: at the highest dose activity change, negative = cytotoxicity, most hits filed as inhibitors | actives 6.6% (n = 94,000); note: nearly all actives have a fitted effect of over 60% in size
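250 HEK 293 cells/well; compound by pintool; incubated 48 or 72 hr at 37 degree Celsius; CellTiter-Glo added, 10 min RT, luminescence imaged.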
* hit, by the source's call; i = inactive; ? = inconclusive; · = no result given; ! = not confirmed by another sample; [ ] = remark or other dose. Shown are actives, neighbours in structure and some others; about 7.4% of the full set was active somewhere. Unless noted, calls come from the whole dose curve; as a rule, active = well fitted curve in the direction sought with a large enough effect; inconclusive = small, poorly fitted or top-dose-only effect, or another doubt; inactive = no such curve, though single readings can be large; an effect the other way counts as inactive or inconclusive. Unless noted, % is set by controls: 0 for no effect and ±100 for the full control effect; potency is the fitted concentration of half-maximal effect.

SMILES	FLuc inh	SNCA expr inhib	NIH3T3 tox	hNpr1 antagonist	HEK293 viab	HEK cytotox
COc1cccc(CNC(=O)C2CCN(C(=O)c3ccc(-c4cccc(OC)c4)cc3)CC2)c1	·	-6%	?	·	5%[12.5 µM]	?
Cc1ccc(-c2noc([C@@H]3C[C@H](NC(=O)Nc4cccc(F)c4)CN3C)n2)cc1	63µM*	-27%[87.6 µM]	?	?	?	63µM*
COc1ccc(CNC(=O)C[C@@H]2CCNC[C@@H]2Cc2cc(CN(C)Cc3ccccc3)on2)cc1	i	-20%	-20%	-3%	-13%	40µM*
COc1ccc(NC(=O)C2(C)CCCc3cnc(NCc4ccccc4)nc32)cn1 (stereo unspecified)	i	-25%[87.6 µM]	?	-16%[70.6 µM]	?	?
C[S+](=O)([O-])NCCNC(=O)c1cccc(-c2ccsc2)c1	·	-17%[87.6 µM]	-20%[138 µM]	·	7%[12.5 µM]	?
Cc1ccccc1C(=O)N1CCC(n2cc(-c3nc(-c4ccccc4)no3)nn2)C1 (stereo unspecified)	?	-17%	?	7.9µM*	-14%	?
O=c1cc(N2CCOCC2)oc2c(-c3ccccc3Oc3ccccc3)nccc12	i	25%[87.6 µM]	?	-2%[70.6 µM]	?	?
Cc1sc2ccn(C)c(=O)c2c1C(=O)N1CCN(c2ccc(Cl)cc2)CC1	i	-18%	-15%	-11%	1%	79µM*
O=C(Nc1ccc(O)c(-c2nc3ccccc3o2)c1)c1ccc(Br)cc1	·	-28%	·	·	?	·
Cc1ccc(CNC(=O)c2ccc(-c3ccc(N4CCCCC4)nc3)cc2)o1	14µM*	4%	-10%	-15%	-13%	?
CCCC1=Nc2cc(C(=O)NCCCN3CCCCC3CC)ccc2Sc2ccc(C)cc21 (stereo unspecified)	i	-24%	7.1µM*	-18%	-22%	?
O=C(C1CCCN([S+](=O)([O-])c2cccs2)C1)N1CCC(N2Cc3cccn3C2=O)CC1 (stereo unspecified)	·	-4%	?	·	-3%	?
CCCN1C(=O)CCc2cc(NC(=O)c3ccc(OC(F)(F)F)cc3)ccc21	?	6%	40µM*	?	-18%	?
Cn1ncc(N2CCC(NC(=O)c3ccc4c(c3)OCO4)CC2)cc1=O	i	16%	-1%	-4%	-10%	-11%
O=C(Cc1cccnc1)N1CCN(c2ccc3nnc(C4CC4)n3n2)CC1	·	·	-13%	·	·	1%
COc1ccc(C(=O)N2CCC3(C2)C(=O)N(CCc2ccccc2)c2ccccc23)cc1 (stereo unspecified)	i	-11%	?	?	?	40µM*!
Cn1nccc1C(=O)N1CCC(Oc2ccc(-c3noc(-c4ccccc4)n3)cc2)C1 (stereo unspecified)	·	49%	?	·	-24%	22µM*
COc1cccc(C(=O)NC[C@@H]2CC[C@H]3C[C@@H]2C3(C)C)c1	i	8%[87.6 µM]	?	-1%[70.6 µM]	-4%[87.6 µM]	89µM*
CC(C)C[C@H](NC(=O)CNC(=O)c1cc(Cl)ccc1Cl)B(O)O	·	0.54µM*	·	·	?	·
CCn1c(=O)c2c(cc(C)n2C)n(CC(=O)Nc2c(C)cccc2C)c1=O	i	?	4%	-2%	28µM*	-1%
COc1cc2c(cc1CNC(=O)[C@H]1CCC[C@@H](O)C1)OCCO2	i	8%	-7%	2%	-2%	-28%
Cc1ccc(-c2cccc(CN3CCCC3C(=O)NCc3cccc(F)c3)c2)cc1Cl (stereo unspecified)	·	·	?	·	·	45µM*
Cn1ncc2c(C(=O)Nc3ccccc3F)cc(-c3cccc(F)c3)nc21	·	·	4%	·	·	4%
Cn1ncc2c(C(=O)NCc3cccc(F)c3)cc(-c3ccc(C(F)(F)F)cc3)nc21	·	·	-29%	·	·	40µM*
Cc1ccc(C(=O)N2CCC[C@H]2c2nc(-c3ccccc3Cl)no2)cc1C	i	6%	?	-5%	-4%	?
SMILES	FLuc inh	SNCA expr inhib	NIH3T3 tox	hNpr1 antagonist	HEK293 viab	HEK cytotox
O=C(C1CCCN1C(=O)c1ccccc1)N1CCC(N2CCCC2=O)CC1 (stereo unspecified)	·	2%	i	·	-18%	4%
CN(Cc1ccccc1)Cc1cc(C[C@H]2CNCC[C@H]2CC(=O)NCc2cccs2)no1	i	-3%	-35%	-14%	-23%	?
Cc1ccccc1Nc1n[nH]c(C(O)c2cccc(C(F)(F)F)c2)n1 (stereo unspecified)	i	-11%[87.6 µM]	?	-19%[70.6 µM]	6%[87.6 µM]	?
N#Cc1ccc(C(=O)N2CCCC(n3cc(-c4nc(-c5ccccc5)no4)nn3)C2)cc1 (stereo unspecified)	?	33%	-23%	11µM*	-5%	?
O=C(c1ccco1)N1CCCN(c2cc(-c3ccc(Br)cc3)[nH]n2)CC1	?	44%	?	?	-11%	?
Oc1cccc(Nc2cnc3ccc(-c4ccc(F)cc4)nn23)c1	20µM*	57%[87.6 µM]	?	-18%[70.6 µM]	-5%[87.6 µM]	?
CC(=O)NC[C@@H]1C=C(C)[C@H](Cc2nc3ccc(F)cc3[nH]2)C[C@H]1C(C)C	i	-15%[87.6 µM]	79µM*	-15%[70.6 µM]	-26%[87.6 µM]	45µM*
Cc1ccc(S(=O)(=O)Nc2ccc(C)n(CC(=O)Nc3ccccc3)c2=O)cc1	i	10%	-2%	6%	7%	-13%
CCOc1ccc(C(=O)NC2CCCN(c3cc(-c4ccccc4)[nH]n3)C2)cc1 (stereo unspecified)	?	28%	?	-17%	-18%	?
C[C@H]1CCCN1C(=O)c1nnc(COc2ccc(F)c(F)c2)n1-c1cccnc1	i	22%[87.6 µM]	25µM*	-5%[70.6 µM]	-5%[87.6 µM]	?
Cc1nn(-c2ccccc2)c2c1C(C1CC1)N(C1CCN(C(=O)c3cccc(Cl)c3)C1)C2=O (stereo unspecified)	·	·	?	·	·	25µM*
Cc1nn(-c2ccccc2)c2c1C(C(C)C)N(C1CCN(C(=O)c3ccc(C(F)(F)F)cc3)C1)C2=O (stereo unspecified)	·	·	16µM*	·	·	?
O=S(=O)(NCCc1noc(-c2ccncc2)n1)c1ccc(F)cc1	i	1%	-22%	3%	-19%[12.5 µM]	?
CC[C@H]1CN2CCc3cc(OC)c(OC)cc3[C@H]2C[C@@H]1C[C@@H]1NCCc2cc(OC)c(OC)cc21	·	0.61µM*	·	·	?	·
COc1ccc(C)cc1NC(=O)CN1C(=O)NC2(CCC(C(C)(C)C)CC2)C1=O (stereo unspecified)	i	-26%	?	-24%	-10%	?
CC(C)c1ccc(CC(=O)N2CCCc3ncc(C(=O)NCc4ccccc4)cc32)cc1	i	0%[87.6 µM]	89µM*	-5%[70.6 µM]	-18%[87.6 µM]	89µM*
Cc1ccc(-c2ncc(C(=O)Nc3cccc(Br)c3)c(-c3ccncc3)n2)cc1	i	-29%	?	-12%	-25%	25µM*
COc1ncccc1-c1cc(-c2cccnc2)c2cncn2c1	i	23%[87.6 µM]	?	1%[70.6 µM]	-3%[87.6 µM]	?
